# Calls of active or inactive are those of the source. Unless noted, how the calls were made is not given here.
# Experiments:
# [1] = test system: Wnt5a (protein binding on small-molecule microarray); assay: small molecules binding Wnt5a protein – biophysical, small-molecule microarray, 635/667 nm fluorescence, primary screen (AID 1142); settings: 635 nm fluorescence, higher = more signal;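 further: fluorescence read at 667 nm with signal to noise per printed feature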
# [2] = ATP-based viability of Huh7 replicon cells – cell-based, CellTiter-Glo luminescence, basal, 48 h, cytotoxicity control for HCV replication inhibitor project, primary screen (AID 1143); settings: higher = more signal, called active from +8 up or from −8 down;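 further: Huh7 hepatoma cells carrying a hepatitis C replication reporter with no stimulus; test concentration not given here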
# [3] = Pseudomonas biofilm growth suppression – PAO1 strain, BacTiter-Glo luminescence, LB-PBS, primary screen (AID 1144); settings: P. aeruginosa PAO1 biofilm, 12 h, higher = more signal
# [4] = basal CRE-LacZ reporter activity in PC12 – cell-based, unstimulated, primary screen (AID 1145); settings: no forskolin, luminescence, 4.5 h, higher = more signal, called active from +8 up or from −8 down
# [5] = forskolin-driven CRE-LacZ activity in PC12 – cell-based, CRE-LacZ reporter, forskolin-stimulated, primary screen (AID 1146); settings: luminescence, 4.5 h, higher = more signal, called active from +8 up or from −8 down;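 further: PC12 cells with 6xCRE LacZ reporter stimulated by forskolin 10 µM; beta-galactosidase reporter signal reflecting CREB driven transcription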
# [6] = molecular target: Streptavidin (Streptomyces avidinii) (UniProt P22629); assay: compounds binding control protein streptavidin – biophysical, small-molecule microarray, 635/667 nm fluorescence, artefact control for SMM compound annotation, primary screen (AID 1147); settings: higher = more signal;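 further: signal reflects streptavidin binding to arrayed compounds as a control protein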
# Streptavidin (Streptomyces avidinii), sequence (P22629 whole entry, looked up): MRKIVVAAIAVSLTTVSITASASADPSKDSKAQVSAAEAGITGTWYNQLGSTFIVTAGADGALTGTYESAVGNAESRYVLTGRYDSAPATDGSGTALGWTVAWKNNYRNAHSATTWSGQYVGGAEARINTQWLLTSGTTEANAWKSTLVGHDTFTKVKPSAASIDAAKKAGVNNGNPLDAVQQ
# [7] = probe aInhba binding on compound microarray – biochemical, small-molecule microarray, 635/667 nm fluorescence, primary screen (AID 1148); settings: higher = more signal;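 further: score merges 667nm spot fluorescence with signal-to-noise for antibody binding to printed compounds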
# [8] = molecular target: Torsin-1A (Homo sapiens) (UniProt O14656); assay: TOR1A wild-type binding on microarray – cell lysate, small-molecule microarray, lysate, 635/667 nm, primary screen (AID 1149); settings: COS7 hTOR1A-WT lysate, 635 nm fluorescence, higher = more signal
# Torsin-1A (Homo sapiens), sequence (O14656 whole entry, looked up): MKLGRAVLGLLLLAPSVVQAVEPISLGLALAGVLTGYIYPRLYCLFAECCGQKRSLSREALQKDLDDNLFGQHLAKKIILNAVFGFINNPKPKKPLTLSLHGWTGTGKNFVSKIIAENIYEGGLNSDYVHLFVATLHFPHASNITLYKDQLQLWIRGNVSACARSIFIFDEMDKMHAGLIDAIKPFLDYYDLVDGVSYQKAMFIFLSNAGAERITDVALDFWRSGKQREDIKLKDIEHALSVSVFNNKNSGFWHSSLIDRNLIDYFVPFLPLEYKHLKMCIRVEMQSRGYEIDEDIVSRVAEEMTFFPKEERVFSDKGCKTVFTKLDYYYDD
# [9] = molecular target: Torsin-1A (Homo sapiens) (UniProt O14656); assay: torsin A mutant lysate binding on microarrays – cell lysate, small-molecule microarray, COS7 lysate, 635/667 nm fluorescence, primary screen (AID 1150); settings: COS7 hTOR1A mutant lysate, 635 nm fluorescence, higher = more signal;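 further: score pools 667 nm emission and signal to noise measuring lysate protein binding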
# [10] = test system: Sonic hedgehog protein (Shh); assay: Sonic hedgehog microarray binding compounds – biochemical, small-molecule microarray, 635/667 nm fluorescence, primary screen (AID 1151); settings: 635 nm fluorescence, higher = more signal;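 further: Shh protein binding to compounds spotted on small-molecule microarray slides; score combines spot fluorescence intensity with signal-to-noise across triplicate slides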
Compound,composite z-score [1],z-score [2],z-score [3],z-score [4],z-score [5],composite z-score [6],composite z-score [7],composite z-score [8],composite z-score [9],composite z-score [10]
O=C1C2C=CC(C(O)C3CC=CCC3)N(Nc3ccc([N+](=O)[O-])cc3)C2C(=O)N1c1ccccc1 (stereo not given),0.632,-0.574 (inactive),-0.917 (inactive),1.23 (inactive),1.13 (inactive),0.941,0.74,0.26,0.483,0.606
[N-]=[N+]=NCc1ccccc1[C@H]1OC(c2ccc(OCCCO)cc2)=N[C@@]1(Cc1ccccc1N=[N+]=[N-])C(=O)O,0.322,-1.16 (inactive),0.159 (inactive),-0.137 (inactive),-0.763 (inactive),1.55,0.147,0.136,0.691,-0.141
COCCOC(=O)N1C(=O)[C@@]2(c3cc(C#CCC(C(=O)OC)C(=O)OC)ccc31)[C@H](c1ccc(O)cc1)N1[C@H](c3ccccc3)[C@H](c3ccccc3)OC(=O)[C@H]1[C@@H]2C(=O)N1CCc2cc(OC)c(OC)cc2C1,0.227,-0.233 (inactive),0.12 (inactive),0.0384 (inactive),0.118 (inactive),-0.341,0.0714,0.0553,0.391,1.31
C=C1C(=O)C=C2CN(C(=O)c3ccccc3)[C@@](Cc3ccc(F)cc3)(C(=O)OC)[C@@H]12,0.272,-5.23 (inactive),1.1 (inactive),-0.375 (inactive),-2.15 (inactive),1.87,0.49,0.172,0.73,-0.0536
C=CC[C@H](OC(=O)Nc1ccc(SC)cc1)c1ccc(O)c(F)c1,-0.171,-0.489 (inactive),-0.459 (inactive),0.31 (inactive),5.56 (inactive),-0.588,-0.285,-0.135,-0.151,0.988
COCCOC(=O)N1C(=O)[C@@]2(c3cc(C#CCNC(N)=O)ccc31)[C@H](c1ccc(O)cc1)N1[C@H](c3ccccc3)[C@H](c3ccccc3)OC(=O)[C@H]1[C@@H]2C(=O)N1CCc2cc(OC)c(OC)cc2C1,0.0981,-0.483 (inactive),0.389 (inactive),-0.0515 (inactive),-0.379 (inactive),0.468,-0.0448,-0.0669,0.148,0.97
CC(C)c1ccc(NN2C(C(O)C3CCCCC3)C=CC3C(=O)N(c4ccccc4)C(=O)C32)cc1 (stereo not given),0.283,-0.575 (inactive),-1.15 (inactive),0.0467 (inactive),0.337 (inactive),1.88,0.0968,-0.147,0.316,0.771
C=C(COC)/C(=C/C[C@@H](OC(=O)c1ccncc1)c1ccccc1OCCO)c1cnc2ccccc2c1,1.09,-3 (inactive),1.45 (inactive),18.2 (active),1.24 (inactive),1.93,0.0422,0.113,1.15,2.07
O=C1C[C@@](C(=O)NCC(F)(F)F)(c2ccc([N+](=O)[O-])cc2)[C@@H](c2ccc(CO)cc2I)N1CC12CC3CC(CC(C3)C1)C2,0.437,-5.73 (inactive),-1.44 (inactive),0.558 (inactive),-1.01 (inactive),0.229,0.0167,-0.286,-0.251,1.53
COc1cc2c(cc1OC)CN(C(=O)[C@@H]1[C@H]3C(=O)O[C@H](c4ccccc4)[C@H](c4ccccc4)N3[C@H](c3ccc(O)cc3)[C@@]13C(=O)Nc1ccc(C#CC4=CCCCC4)cc13)CC2,0.236,-1.56 (inactive),-0.376 (inactive),-0.375 (inactive),-0.493 (inactive),1.03,0.271,0.335,0.794,1.07

# — PubChem BioAssay
